Only some compounds are listed: those with a hit (about 2.2% of all), similar ones and a draw of the others.
EWS-Fli inh: EWS/Fli-driven NR0B1 reporter inhibitors, primary screen, A673 cells, NR0B1 luciferase, luminescence, MLPCN library | viability-normalised | inhibition, % at 12.6 µM | hit rate 0.67% among 350,000;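 active means mean inhibition of at least 50% after viability correction, with every replicate also passing that limit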;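 further: firefly luciferase signal divided by Alamar Blue viability fluorescence both relative to DMSO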
LGR2 antag: inhibitors of bursicon-induced LGR2 CRE-luciferase signal, primary screen, cell-based, HEK293, CRE-luciferase reporter, bursicon stimulation; bursicon-stimulated, 4 h; inhibition, % at 9.99 µM; hit rate 0.35% among 380,000;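 active means drop in luminescence signal, shown as inhibition above about 50% in the replicate tests, limit read from the data, passing the limit was not always enough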;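 further: agonist challenge used bursicon conditioned medium at about half maximal strength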
PAX8 reporter: inhibitors of PAX8-driven TPO luciferase reporter, primary screen, RMG-I cells, single concentration; SteadyGlo, 24 h; inhibition, % at 12.6 µM; hit rate 1.2% among 360,000;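 active means mean replicate inhibition at least 60% with every replicate also reaching 60%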;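 further: luciferase light reporting Pax8 driven TPO promoter activity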
MITF TRPM1 inh: inhibitors of MITF-dependent TRPM1 promoter reporter, primary screen, cell-based, SK-MEL-5, single point, luciferase; hit rate 0.83% among 330,000; AID 488899, 2010; inhibition, % at 12.5 µM; SK-MEL-5 TRPM1 promoter luciferase, 24 h;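 active means mean inhibition across replicates of 60% or more, whatever share of single replicates reaches that level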
Shn3 3UTR inh: reduction of Shn3 3'UTR firefly luciferase signal, primary screen, Schnurri-3 inhibitor project, cell-based, Clone20 osteoblasts, set 2 | hit rate 0.52% among 360,000 | inhibition, % at 12.5 µM | AID 588674, 2011 | Clone20 osteoblast Shn3 3'UTR firefly luciferase, 24 h;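 active means mean inhibition of at least 75% with every replicate also reaching 75%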
EBV LMP1 NFkB: EBV LMP1-driven NF-kappaB luciferase reporter inhibitors, primary screen, cell-based, luminescence, single point; LMP1-induced NF-kappaB luciferase reporter cells; inhibition, % at 12.5 µM; hit rate 0.69% among 350,000; AID 504558, 2011; in the data active means inhibition above about 41%
Each line names hits and unclear results; the compound was inactive in the other large screens; ! = not confirmed by another sample.

Cc1ccccc1-c1ccc(C2[C@@H]3CN(C(=O)Nc4cccc(F)c4)C[C@H]2N3)cc1 (some centres not stated)	PAX8 reporter 85! (no result: MITF TRPM1 inh, Shn3 3UTR inh, EBV LMP1 NFkB)
Cc1ccc(NC(=S)c2nc3ccccc3[nH]2)c(C)c1	none (no result: EWS-Fli inh)
O=C(Nc1nc2c(s1)CCCC2)C1COc2ccccc2O1 (configuration not stated)	LGR2 antag 80.0
Fc1ccc(SCCc2ccncc2)cc1	none (no result: EWS-Fli inh)
O=C(CC1C[C@H](C(=O)N2CCCCC2)[C@@]2(CCc3ccccc3)c3[nH]c4ccccc4c3CCN2C1=O)NCCc1ccccn1 (some centres not stated)	EBV LMP1 NFkB 69
Cc1ccc(S(=O)(=O)c2nc(S(=O)(=O)c3ccccc3)sc2N2CCN(C)CC2)cc1	PAX8 reporter 88
Cc1noc(C(=O)NCc2ccccc2)c1Cl	none
COc1ccc(N/C=C\C(=O)c2ccc3ccccc3c2)cc1	none
CC(C)(C)c1nnc(NC(=O)CCS(=O)(=O)Cc2ccccc2)s1	PAX8 reporter 84.4
O=C1NCCOC(=O)[C@H](Cc2ccc(F)cc2)CC/C=C/C[C@H]1CC(=O)N(CCO)Cc1ccccc1	none
CSc1cccc2sc(NC(=O)C3=COCCO3)nc12	none (no result: PAX8 reporter)
C[C@@H]1CN([C@H](C)CO)C(=O)c2cc(-c3ccc(F)cc3)cnc2O[C@H]1CN(C)Cc1ccc(F)cc1	none (no result: PAX8 reporter, MITF TRPM1 inh, Shn3 3UTR inh, EBV LMP1 NFkB)
C/C=C/c1ccc(C2[C@@H]3CN(C(=O)Nc4ccc(F)cc4)C[C@H]2N3)cc1 (some centres not stated)	none (no result: MITF TRPM1 inh, Shn3 3UTR inh, EBV LMP1 NFkB)
Cc1cc(N/N=C/c2ccc(O)c(C)c2O)nc(-c2ccccc2O)n1	PAX8 reporter 97 (no result: EWS-Fli inh)
CO[C@H]1CN(C)C(=O)c2ccc(NS(=O)(=O)c3cn(C)cn3)cc2OC[C@H](C)NC[C@H]1C	none (no result: MITF TRPM1 inh, Shn3 3UTR inh, EBV LMP1 NFkB)
COc1ccc2c3c(n(C)c2c1)[C@H](CO)N(C(=O)c1ccc(F)cc1)CC31CCN(CC2CCOCC2)CC1	none (no result: PAX8 reporter, MITF TRPM1 inh, Shn3 3UTR inh, EBV LMP1 NFkB)
C[C@H](CO)N1C[C@H](C)[C@H](CN(C)C(=O)Cc2ccccn2)Oc2ncc(C#CC3CC3)cc2C1=O	none (no result: PAX8 reporter, MITF TRPM1 inh, Shn3 3UTR inh, EBV LMP1 NFkB)
C[C@@H]1CCCCO[C@@H](CN(C)Cc2ccc(Cl)c(Cl)c2)[C@H](C)CN([C@H](C)CO)C(=O)c2cc(NC(=O)Nc3ccc(C(F)(F)F)cc3)ccc2O1	PAX8 reporter 90.5 (no result: MITF TRPM1 inh, Shn3 3UTR inh, EBV LMP1 NFkB)
Cc1cc(C)n(-c2nc(Nc3ccccc3C(F)(F)F)nc(-n3nc(C)cc3C)n2)n1	Shn3 3UTR inh 97.2 (no result: EWS-Fli inh, LGR2 antag, PAX8 reporter)
C[C@@H]1CN([C@H](C)CO)C(=O)c2cc(NC(=O)Cc3ccccc3)ccc2O[C@H]1CN(C)Cc1ccccc1	none (no result: MITF TRPM1 inh, Shn3 3UTR inh, EBV LMP1 NFkB)
Oc1ccccc1N=Nc1ccccc1O	EBV LMP1 NFkB 67.1
C[C@H]1CCCCO[C@H](CN(C)C(=O)Nc2ccc(C(F)(F)F)cc2)[C@@H](C)CN([C@@H](C)CO)C(=O)c2cc(NC(=O)c3ccncc3)ccc2O1	PAX8 reporter 93 (no result: MITF TRPM1 inh, Shn3 3UTR inh, EBV LMP1 NFkB)
C[C@H](O)[C@@H]1CN2CCc3c([nH]c4ccc(-c5ccc6c(c5)OCO6)cc34)[C@@H]2C[C@@H]1N(C)C(=O)NC1CCCCC1	PAX8 reporter 90 (no result: MITF TRPM1 inh)
Cc1ccc(S(=O)(=O)Nc2ccc3c(c2)C(=O)N([C@H](C)CO)C[C@H](C)[C@@H](CN(C)C(=O)Nc2ccc(C(F)(F)F)cc2)OCCCC[C@H](C)O3)cc1	none (no result: MITF TRPM1 inh, Shn3 3UTR inh, EBV LMP1 NFkB)
C[C@H]1CN([C@@H](C)CO)C(=O)CCCn2cc(nn2)CO[C@H]1CN(C)C(=O)c1cc(-c2ccccc2)on1	none (no result: MITF TRPM1 inh, Shn3 3UTR inh, EBV LMP1 NFkB)
Fc1cc(F)c(F)c(SCCc2ccncc2)c1F	Shn3 3UTR inh 87.4 (no result: EWS-Fli inh, LGR2 antag, PAX8 reporter)
O=C(Nc1nc2ccc(F)cc2s1)c1ccccn1	EWS-Fli inh 83.8, LGR2 antag 90.2, PAX8 reporter 74.7 (no result: MITF TRPM1 inh, Shn3 3UTR inh, EBV LMP1 NFkB)

Screening results as filed in PubChem BioAssay.
